Shown are actives, neighbours in structure and some others; about 1.3% of the full set was active somewhere.
CtBP-E1A blk = qHTS Assay for Inhibitors of the CtBP/E1A Interaction. AID 651724, 2012. CtBP / adenovirus E1A interaction (AlphaScreen). activity change, % (concentration not given with the values). 0.49% of 340,000 active. AlphaScreen GST-E1A/His-CtBP binding, 1536-well; active compounds read low
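Homogeneous bead-based format: GST-tagged E1A captured on glutathione donor beads, His-tagged CtBP on nickel acceptor beads; compounds precede bead addition by 2 h at 37 °C.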
Six1-Eya2 inh = qHTS Assay for Inhibitors of the Six1/Eya2 Interaction; Homeobox protein SIX1 (Homo sapiens) + Protein phosphatase EYA2 (Homo sapiens), …; AlphaScreen GST-Six1/His-Eya2 binding, biochemical; active compounds read low; activity change, % (test concentration not listed); 0.56% of 360,000 active
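GST-Six1 + His-Eya2 (5X stock: 250/500 nM); Tris pH 8.0, 300 mM NaCl, 0.05% BSA, 0.02% Tween 20; GSH donor/Ni acceptor beads; 1 h 37 °C dark; AlphaScreen readout.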
CCT modulator = High-Throughput Screening for Modulators of Cytosolic Chaperonin Activity; 0.3% of 360,000 active; activity change, % (no concentration beside the values), hits read low; purified chaperonin ATPase assay, HTRF ADP detection, 30 min; in the data active = activity change below about -30%
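First, chaperonin was dispensed at 40 nM or 20 nM final depending on batch activity. Next, compounds were pinned at 76 uM and ATP added at 10 uM. After 30 min at 37 °C, ADP detection reagents ran 30 min at ambient temperature.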
pAkt inh = HTS Assay for Inhibitors of Akt Phophorylation: Primary Screen | activity change, % for hits at 50 µM | AID 651550, 2012 | 0.32% of 360,000 active | Neuro2A IGF-stimulated pAkt S473 HTRF, 20 min; active compounds read low; in the data active = activity change below about -80%; inconclusive = mostly about -51% to -80%
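Neuro2A cells (4,500/well, DMEM with 0.5% FBS) were treated with compound at a single 50 µM final concentration, stimulated with 6 nM IGF for 20 min at 37 °C, and lysed. Phospho-Akt Ser473 was read by HTRF as 665/615 ratio ×10^4.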
* = called active by the depositor; i = inactive; ? = inconclusive; · = no result given; ! = not confirmed by another sample. Cut-off read from the data, not from the text of the source, unless noted: active = activity change below about -65%; inconclusive = mostly about -30% to -63%; inactive = weaker than that. % is set by controls: 0 for no effect and ±100 for the full control effect.

SMILES | CtBP-E1A blk | Six1-Eya2 inh | CCT modulator | pAkt inh
CCOCC(=O)Nc1ccc(C)c(Cl)c1 | 6 | 8 | 0 | -129%*
CCOC(=O)c1ccc(NC(=O)CC2C(=O)OCCN2CC)cc1 (stereo not given) | -4 | -8 | -1 | i
COc1cccc(/C=N/NC(=O)C(=O)N2CCCC2)c1O | 10 | -89* | 1 | i
CNC(=O)C1CCC(=O)N1Cc1ccc(C)cc1 (stereo not given) | 1 | -4 | 0 | ·
COc1ccc(N2C(=O)CC(N3CCN(c4ccccc4)CC3)C2=O)cc1 (stereo not given) | 4 | -4 | -2 | i
CCCCNC(=O)Cn1cnc2c(cnn2-c2ccc(C)c(C)c2)c1=O | -4 | 0 | 0 | -84%*
O=[N+]([O-])c1ccc(N/N=C/c2c[nH]c3ccccc23)cc1 | -16 | -26 | 0 | i
CCCNS(=O)(=O)c1ccc(OCC(=O)NCc2ccc3c(c2)OCO3)cc1 | 7 | -1 | 1 | -102%*
Cc1ccc2cc(C3C(C#N)=C(N)Oc4c3ccc3cccnc43)c(=O)[nH]c2c1 (stereo not given) | -94* | -72* | 3 | i
COc1ccc(NC(=O)CSc2nc3c(sc4ccccc43)c(=O)n2CCCN2CCCC2)cc1 | -13 | -11 | -1 | i
CS(=O)(=O)Nc1ccc(-c2ccc(/C=C3\SC(N)=NC3=O)o2)cc1 | -68* | ? | -1 | i
CC(C)(C)c1ccc(C(=O)NC(=O)CSc2n[nH]c(N)n2)cc1 | -21 | 2 | 3 | i
COc1ccc(CCn2c(=N)c(C(=O)NCc3ccco3)cc3c(=O)n4ccccc4nc32)cc1 | -83* | -75* | 3 | i
C[C@H](NC(=O)c1ccco1)C(=O)Nc1nc(-c2ccccn2)cs1 | -89* | -89* | -2 | i
CCOC(=O)C1CCN(C(=O)CN2C(=O)COc3ccc(C(C)(C)C)cc32)CC1 | · | 2 | -4 | ·
Cn1c2ccc(F)cc2c2nnc(SCC(=O)Nc3cccc(O)c3)nc21 | ? | -28 | 0 | i
COC(=O)N/N=C/c1cc([N+](=O)[O-])cc(Br)c1O | 9 | -8 | 1 | i
O=C(N/N=C/c1ccccc1O)C(=O)N1CCCCCC1 | -88* | -79* | 0 | i
Cc1ccc(/C(O)=C2\C(=O)C(=O)N(CCCN3CCOCC3)C2c2ccccc2F)cc1 (stereo not given) | 1 | 8 | -40* | i
CN(C)CCNc1ncnc2c1ncn2[C@H]1CN(Cc2cccs2)C[C@@H](CO)O1 | -2 | -8 | 0 | i
CCOc1ccc2[nH]c(C(=O)N/N=C/c3ccc(OC)cc3)cc2c1 | -6 | -17 | 0 | i
COc1ccc(S(=O)(=O)n2oc(=O)cc2-c2ccccc2)cc1OC | ? | -95* | 0 | i
O=C(Nc1ccc2c(c1)OCCO2)c1oc2ccccc2c1NC(=O)C1CC1 | 10 | 2 | -45* | i
COc1ccc(/C=N/NC(=O)c2cc(-c3ccccc3OC)nc3ccccc23)cc1COC(C)=O | -18 | -25 | -2 | i
COc1cc(NCCCC(C)N)c2ncccc2c1 (stereo not given) | -70* | ? | 1 | i
SMILES | CtBP-E1A blk | Six1-Eya2 inh | CCT modulator | pAkt inh
CC(C1SC(=S)NC1=O)C1SC(=S)NC1=O (stereo not given) | -73* | -83* | 0 | i
O=C(N/N=C/c1ccccc1O)C1CC(=O)N(c2ccc(Cl)cc2)C1 (stereo not given) | -84* | ? | -2 | i
CCc1ccc(C(C)NC(=O)/C(C#N)=C\c2cn[nH]c2-c2ccccc2)cc1 (stereo not given) | 7 | -4 | -2 | -83%*
O=[N+]([O-])c1cc2ncccc2c2ncccc12 | -24 | -21 | -2 | i
O=C(Nc1ccc2c(c1)OCCO2)C1C(=O)Nc2ccccc2C(=O)N1C1CCCCC1 (stereo not given) | 4 | -2 | · | i
CCOc1cccc(C2C(C#N)=C(N)Oc3cc(C)[nH]c(=O)c32)c1OCC (stereo not given) | · | 1 | 0 | i
NC(=O)Nc1cc(Cl)ccc1Cl | -1 | 7 | -85* | i
COc1ccc2[nH]c(=O)c(COC(=O)c3ccco3)cc2c1 | 10 | -1 | -1 | -114%*
COc1cc(N/N=C/c2ccccc2O)ncn1 | -96* | -88* | -4 | i
Cc1ccc(N2CC(NC(=O)C(=O)c3c(C)[nH]c4ccccc34)CC2=O)cc1C (stereo not given) | 0 | -6 | 3 | i
NC(=S)NN=Cc1nccc2c(C(F)(F)F)cccc12 | -72* | -75* | 1 | i
CC(C)NC(=O)C1C(c2ccccc2)=Nc2ccccc2N1C(=O)c1cc(Cl)cc(Cl)c1 (stereo not given) | -9 | -15 | · | i
CN(C)CC1C2CCC(C2)C1O (stereo not given) | 7 | 0 | 1 | i
O=C(Nc1ccccc1N1CCOCC1)c1ccccc1NS(=O)(=O)c1ccc(F)c(F)c1 | -8 | 1 | -31* | i
COc1ccccc1/C=C/C(=O)NCC(=O)N/N=C/c1cc(Br)ccc1OC | ? | ? | -1 | i
O=C(N/N=C/c1ccccc1)C(O)c1ccccc1 (stereo not given) | -12 | 4 | -1 | i
O=C(O)COc1ccccc1/C=C1\SC(=S)N(NC(=O)c2ccccc2O)C1=O | -81* | -73* | 1 | i
CC1(C)C2CCC1(C)C(OC(=O)CSc1nc(N)cc(=O)[nH]1)C2 (stereo not given) | 0 | -2 | -70* | ·
Cc1cc(C)c2c(n1)sc1c(O)cc(=O)[nH]c12 | -15 | -71* | -5 | i
COc1ccc(C2=NOC(Cn3nc(-c4ccccc4)cc3C(=O)NCc3cccs3)C2)cc1 (stereo not given) | -2 | 6 | 0 | i
CCn1c(C)nc2cc(C(=O)N/N=C/c3ccc(O)c(O)c3O)ccc21 | -93* | -90* | -3 | i
O=C(O)/C=C/C(=O)Nc1ccc(C2(c3ccc(NC(=O)/C=C/C(=O)O)cc3)c3ccccc3-c3ccccc32)cc1 | · | -1 | -2 | i
O=C(Nc1ccccc1O)c1cc(S(=O)(=O)N2CCOCC2)c(Cl)cc1Cl | ? | -21 | -2 | i
Cc1ccc(C(=O)N/N=c2\oc3ccccc3cc2C(N)=O)cc1 | ? | ? | -30* | i
CCOc1ccc(OCCC(=O)OCC(=O)Nc2cc(S(=O)(=O)N3CCOCC3)ccc2OC)cc1 | -9 | -1 | -3 | i
SMILES | CtBP-E1A blk | Six1-Eya2 inh | CCT modulator | pAkt inh
CC(C)=CC(=O)OCC(=O)Nc1cc(C)ccc1C | 0 | 6 | 0 | i
CCOC(=O)c1c(C)nc2sc3c(=O)n(-c4ccc(C(C)=O)cc4)cnc3c2c1-c1ccc(OC)cc1 | 6 | 5 | -1 | -108%*
O=C(Nc1ccccc1OC(F)F)c1cccc(S(=O)(=O)N2CCCC2)c1 | 2 | 1 | 0 | i
COc1ccc(OC)c(NC(=O)CN2C(=O)C3(OCCCO3)c3ccccc32)c1 | -6 | -5 | -5 | i
CC(=NNC(=S)Nc1ccccc1)c1ccccn1 | ? | -89* | 2 | i
OCCN(Cc1ccccn1)Cc1ccccn1 | -89* | -90* | 1 | i

Source: PubChem BioAssay
